This is one part of a sample in which hits are shown more often than they occur.
C diff growth = blocks growth of Clostridium difficile | Clostridium difficile clinical isolate growth, OD600, 24 h; stronger effect = lower value | growth activity, negative = inhibition, % at 16 µg/mL (by protocol) | 86,000 tested, 0.25% active | AID 1259249;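 active means mean growth activity at or below -80% and every replicate also at or below -80%; inconclusive means mean at or below -80% but some replicate above -80%; inactive means mean growth activity above -80%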;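 further: 0% = DMSO wells and -100% = levofloxacin 16 µg/mL wells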
T cruzi growth-1 = T. cruzi proliferation inhibition; inhibition, % at 8.34 µM; AID 624255; T. cruzi beta-gal in NIH3T3, GalScreen luminescence, 90 h; 77,000 tested, 5.9% active;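 active means mean inhibition above about 93%, with at least 55% of replicates each passing it, limit read from the data, passing the limit was not always enough; inconclusive means only one of those two conditions holds; inactive means neither condition holds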
T cruzi growth-2 = Trypanosoma cruzi proliferation inhibition. T. cruzi beta-gal in NIH3T3, GalScreen luminescence, 90 h. 5,600 tested, 72% active. shares compounds with T cruzi growth-1. inhibition, % at 8.35 µM;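 active means mean replicate inhibition above about 95% and at least 55% of replicates individually reaching it, limit read from the data; inconclusive means only one of the two criteria is met; inactive means neither criterion is met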
T cruzi growth-3 = blocks T. cruzi growth in NIH3T3 host cells; AID 651740; shares compounds with T cruzi growth-1; 5,600 tested, 21% active; inhibition, % at 2.09 µM; T. cruzi beta-gal in NIH3T3, GalScreen luminescence, 90 h;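 active means mean inhibition above about 95%, with at least 55% of replicates also reaching it, limit read from the data; inconclusive means meets just one of the two conditions; inactive means meets neither condition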;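 further: plate controls were neutral control median for no effect and positive control median for full effect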
3T3 cytotox = kills mouse NIH/3T3 fibroblasts | shares compounds with T cruzi growth-1 | NIH/3T3 viability, CellTiter-Glo ATP luminescence, 90 h | cytotoxicity (signal decrease), % at 8.35 µM | 5,600 tested, 14% active | AID 651742;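 active means mean signal decrease across replicates above about 35% based on untreated-well scatter, with enough replicates individually passing, limit read from the data; inconclusive means no rule stated though some were filed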;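 further: 0% = median of neutral control wells and 100% = median of positive control wells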
NIH3T3 tox 2 = kills mouse NIH/3T3 fibroblasts. shares compounds with T cruzi growth-1. inhibition, % at 24.9 µM. 5,600 tested, 56% active. NIH/3T3 viability, CellTiter-Glo ATP luminescence, 90 h. AID 651744;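 active means mean loss of cell viability signal at or above a set limit, and enough replicates individually reaching it; inconclusive means meets only the mean limit or only the replicate share; inactive means meets neither condition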;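 further: 0% = median of neutral control wells and 100% = median of positive control wells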
An asterisk follows results filed as active; ! = a repeat was not active.

How did C[C@H]1CCCCO[C@@H](CN(C)Cc2ccccc2)[C@@H](C)CN([C@@H](C)CO)C(=O)c2cc(NS(=O)(=O)c3ccc(Cl)cc3)ccc2O1 do in these assays?
C diff growth: 0.7; T cruzi growth-1: 110.3*; T cruzi growth-2: 100.4*; T cruzi growth-3: 55.0; 3T3 cytotox: 12.2; NIH3T3 tox 2: 102.9*

How did CC(C)NC(=O)N(C)C[C@H]1Oc2cc(C#Cc3ccc(F)cc3)ccc2S(=O)(=O)N([C@@H](C)CO)C[C@H]1C do in these assays?
C diff growth: -3.8; T cruzi growth-1: 107.3*; T cruzi growth-2: 105.3*; T cruzi growth-3: 21.0; 3T3 cytotox: -16.5; NIH3T3 tox 2: 19.2

Results for C[C@H]1CN([C@@H](C)CO)C(=O)c2cc(C#Cc3ccccn3)cnc2O[C@H]1CN(C)CC1CCCC1 ?
T cruzi growth-1: -1.5

Results for C[C@H](CO)N1C[C@H](C)[C@H](CN(C)Cc2ccccc2)Oc2cc(-c3ccncc3)ccc2S1(=O)=O ?
C diff growth: 1.2; T cruzi growth-1: 85.4

How did C[C@H]1CN([C@@H](C)CO)S(=O)(=O)c2ccc(C3=CCCC3)cc2O[C@@H]1CN(C)C(=O)C1CCCCC1 do in these assays?
C diff growth: -10.0; T cruzi growth-1: 105.1*!; T cruzi growth-2: 101.9*!; T cruzi growth-3: 70.8; 3T3 cytotox: -6.3; NIH3T3 tox 2: 57.2*!

How did C[C@@H]1CN([C@@H](C)CO)S(=O)(=O)c2ccc(-c3cccc(C#N)c3)cc2O[C@@H]1CN(C)C(=O)c1ccc(F)cc1 do in these assays?
C diff growth: -2.2; T cruzi growth-1: 108.7*!; T cruzi growth-2: 97.3*; T cruzi growth-3: 91.2; 3T3 cytotox: inconclusive; NIH3T3 tox 2: 73.0*

Results for COc1ccccc1NC(=O)N1CC[C@@H]2[C@H]1c1cc(-c3ccc(F)cc3)ccc1N(C)[C@H]2CO ?
C diff growth: 14.9; T cruzi growth-1: 84.5

Results for CO[C@H](CN(C)Cc1ccc(-c2ccccn2)cc1)[C@@H](C)CN(C(=O)Nc1ccc(F)cc1)[C@@H](C)CO ?
T cruzi growth-1: 100.5*; T cruzi growth-2: 102.3*; T cruzi growth-3: 34.1; 3T3 cytotox: 16.9; NIH3T3 tox 2: 11.8

What do the screens show for `C[C@H](CO)N1C[C@H](C)[C@H](CN(C)Cc2ccc(C(F)(F)F)cc2)Oc2c(NC(=O)Nc3ccc(C(F)(F)F)cc3)cccc2C1=O`?
C diff growth: 29.7; T cruzi growth-1: 100.9*; T cruzi growth-2: inconclusive; T cruzi growth-3: 77.3; 3T3 cytotox: -3.8; NIH3T3 tox 2: 75.4*

Results for CNC[C@@H]1Oc2ccc(NC(=O)CCN3CCOCC3)cc2C(=O)N([C@@H](C)CO)C[C@H]1C ?
C diff growth: 0.6; T cruzi growth-1: -0.2

What do the screens show for `Cc1ccc(S(=O)(=O)Nc2cccc3c2O[C@H](CN(C)Cc2ccncc2)[C@@H](C)CN([C@H](C)CO)C3=O)cc1`?
C diff growth: 1.1; T cruzi growth-1: -1.8

Results for C[C@@H]1CN([C@H](C)CO)C(=O)c2cc(NC(=O)Nc3cccc4ccccc34)ccc2O[C@@H]1CN(C)Cc1ccc(-c2ccccc2)cc1 ?
C diff growth: 9.6; T cruzi growth-1: 67.5

How did COc1ccccc1/C=C/C=O do in these assays?
C diff growth: -1.6

Results for CN1c2ccc(-c3ccccc3F)cc2[C@@H]2[C@@H](CCN2C(=O)Nc2ccc(F)cc2)[C@@H]1CO ?
C diff growth: -10.2; T cruzi growth-1: 107.0*; T cruzi growth-2: 103.6*; T cruzi growth-3: 101.4*; 3T3 cytotox: 13.8; NIH3T3 tox 2: 43.4*

What do the screens show for `COC(=O)C(CC#Cc1ccc2c(c1)[C@]1(C(=O)N2)[C@H](c2ccccc2OCCO)N2[C@H](c3ccccc3)[C@H](c3ccccc3)OC(=O)[C@H]2[C@@H]1C(=O)N1CCN(c2ncccn2)CC1)C(=O)OC`?
C diff growth: 3.1

What do the screens show for `Cc1noc(C)c1NC(=O)Nc1ccc2c(c1)C(=O)N([C@@H](C)CO)C[C@@H](C)[C@H](CN(C)Cc1ccc(Cl)c(Cl)c1)OCCCC[C@@H](C)O2`?
C diff growth: 2.3; T cruzi growth-1: 85.8

What do the screens show for `CC(C)(C)[S@](=O)N1Cc2cc(C(=O)NCc3ccncc3)nc(-c3cccc(-c4ccc(C#N)cc4)c3)c2[C@@H]1CCO`?
T cruzi growth-1: 99.4*; T cruzi growth-2: 102.7*; T cruzi growth-3: 57.1; 3T3 cytotox: 18.0; NIH3T3 tox 2: inconclusive

What do the screens show for `COc1cccc(C#Cc2ccc([C@@H]3[C@@H](C#N)N(C(=O)C4CCC4)[C@H]3CO)cc2)c1`?
C diff growth: 15.1; T cruzi growth-1: 91.0

How did O=C(NC[C@H]1[C@@H](c2ccccc2)[C@@H](CO)N1CC1CCCC1)c1ccncc1 do in these assays?
C diff growth: 11.8; T cruzi growth-1: 25.5

How did CCCC#Cc1ccc2c(c1)O[C@H](CN(C)Cc1ccc3c(c1)OCO3)[C@@H](C)CN([C@@H](C)CO)S2(=O)=O do in these assays?
C diff growth: 30.0; T cruzi growth-1: 90.6

Results for COc1ccc(C#Cc2cnc3c(c2)C(=O)N([C@@H](C)CO)C[C@@H](C)[C@H](CN(C)C(=O)CC2CC2)O3)cc1 ?
C diff growth: -0.9; T cruzi growth-1: 38.7

What do the screens show for `COc1ccc(CN(C)C[C@H]2OCCCC[C@@H](C)Oc3ccc(NS(=O)(=O)c4cccs4)cc3C(=O)N([C@H](C)CO)C[C@@H]2C)cc1`?
C diff growth: 12.7; T cruzi growth-1: -4.5

Results for COc1ccc(S(=O)(=O)N(C)C[C@@H]2Oc3c(NC(=O)Nc4cccc5ccccc45)cccc3C(=O)N([C@H](C)CO)C[C@H]2C)cc1 ?
C diff growth: 3.9; T cruzi growth-1: 57.7

Results for CC=Cc1ccc2n(c1=O)C[C@@H]1[C@@H](CO)[C@H](C(=O)NCCc3ccccc3)N(CCC)[C@H]21 (mixture of isomers) ?
C diff growth: 1.5; T cruzi growth-1: 39.0

What do the screens show for `COc1ccc(C(=O)N2C[C@H]3[C@@H](c4ccccc42)[C@@H](CO)N3Cc2ccc3c(c2)OCO3)cc1`?
C diff growth: 3.2; T cruzi growth-1: 8.3

Results for COc1ccc(S(=O)(=O)Nc2ccc3c(c2)C(=O)N([C@H](C)CO)C[C@@H](C)[C@H](CN(C)Cc2ccc4c(c2)OCO4)OCCCC[C@H](C)O3)cc1 ?
C diff growth: -1.1; T cruzi growth-1: inconclusive; T cruzi growth-2: 108.4*; T cruzi growth-3: 50.4; 3T3 cytotox: 5.8; NIH3T3 tox 2: 105.0*

How did C[C@H]1CCCCO[C@H](CN(C)Cc2ccc3c(c2)OCO3)[C@@H](C)CN([C@@H](C)CO)C(=O)c2cc(NS(=O)(=O)c3ccc(Cl)cc3)ccc2O1 do in these assays?
T cruzi growth-1: inconclusive; T cruzi growth-2: 101.5*; T cruzi growth-3: 67.8; 3T3 cytotox: 11.6; NIH3T3 tox 2: 104.3*

Results for CC(C)NC(=O)N(C)C[C@H]1Oc2cc(C#Cc3cccc(F)c3)ccc2S(=O)(=O)N([C@@H](C)CO)C[C@@H]1C ?
C diff growth: -7.9; T cruzi growth-1: 116.0*; T cruzi growth-2: 99.4*; T cruzi growth-3: 58.5; 3T3 cytotox: 22.1; NIH3T3 tox 2: 44.7*

Results for N#C[C@H]1[C@@H](c2ccc(C3=CCCC3)cc2)[C@H](CO)N1c1nc(-c2ccccc2)cs1 ?
C diff growth: -9.2

From PubChem BioAssay
